Source: PubChem BioAssay (Broad Institute)
Pf Dd2 inh = P. falciparum Dd2 growth inhibitors, primary screen, SYBR Green fluorescence, single dose replicates. 94,000 tested, 2.3% active. activity change, % at 10 µM. AID 1159554, 2015. 72 h; hits give low values; in the data active = activity change below about -80%; inconclusive = no clear call, values can overlap the other calls
C diff growth = C. difficile growth inhibitors, primary screen, HTS; Clostridium difficile clinical isolate growth, OD600, 24 h; hits give low values; growth activity, negative = inhibition, % at 16 µg/mL (by protocol); 86,000 tested, 0.25% active; AID 1259249, 2017;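 active = mean growth activity at or below -80% and every replicate also at or below -80%; inconclusive = mean at or below -80% but some replicate above -80%; inactive = mean growth activity above -80%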
T cruzi growth-1 = T. cruzi intracellular proliferation inhibitors, primary screen, cell-based, beta-gal Tulahuen parasites, NIH3T3 host, luminescence | T. cruzi beta-gal in NIH3T3, GalScreen luminescence, 90 h | inhibition, % at 8.34 µM | 77,000 tested, 5.9% active | AID 624255, 2012;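 active = mean inhibition above about 93%, with at least 55% of replicates each passing it, limit read from the data, passing the limit was not always enough; inconclusive = only one of those two conditions holds; inactive = neither condition holds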
T cruzi growth-2 = T. cruzi intracellular proliferation inhibitors, confirmation, cell-based, NIH3T3 host, beta-gal parasite, luminescence, cherry-pick; T. cruzi beta-gal in NIH3T3, GalScreen luminescence, 90 h; shares compounds with T cruzi growth-1; AID 651739, 2012; 5,600 tested, 72% active; inhibition, % at 8.35 µM;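 active = mean replicate inhibition above about 95% and at least 55% of replicates individually reaching it, limit read from the data; inconclusive = only one of the two criteria is met; inactive = neither criterion is met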
T cruzi growth-3 = inhibitors of intracellular T. cruzi replication, confirmation, NIH3T3 host cells, beta-gal parasites, cherry-pick, set 2; shares compounds with T cruzi growth-1; T. cruzi beta-gal in NIH3T3, GalScreen luminescence, 90 h; inhibition, % at 2.09 µM; 5,600 tested, 21% active;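 active = mean inhibition above about 95%, with at least 55% of replicates also reaching it, limit read from the data; inconclusive = meets just one of the two conditions; inactive = meets neither condition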
NIH3T3 tox = cytotoxicity in mouse NIH/3T3 fibroblasts, confirmation, cytotoxicity control for T. cruzi proliferation inhibitor project, cell-based, cherry-pick, single point; shares compounds with T cruzi growth-1; NIH/3T3 viability, CellTiter-Glo ATP luminescence, 90 h; cytotoxicity (signal decrease), % at 8.35 µM; 5,600 tested, 14% active;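 active = mean signal decrease across replicates above about 35% based on untreated-well scatter, with enough replicates individually passing, limit read from the data; inconclusive = no rule stated though some were filed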
NIH3T3 tox 2 = NIH/3T3 fibroblast cytotoxicity, confirmation, cytotoxicity control, cell-based, cherry-pick, single point, set 2. NIH/3T3 viability, CellTiter-Glo ATP luminescence, 90 h. inhibition, % at 24.9 µM. 5,600 tested, 56% active. AID 651744, 2012. shares compounds with T cruzi growth-1;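 active = mean loss of cell viability signal at or above a set limit, and enough replicates individually reaching it; inconclusive = meets only the mean limit or only the replicate share; inactive = meets neither condition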
Large screens that a line does not name were inactive (follow-up assays come after a bar, where shown). This is a sample that favours compounds with a hit; in the whole collection about 6.8% have one here.

C[C@H](CO)N1C[C@H](C)[C@H](CN(C)S(=O)(=O)c2cccc(F)c2)Oc2ncc(C#Cc3ccccc3)cc2C1=O	none (no result: C diff growth)
COc1ccc(NC(=O)Nc2ccc3c(c2)C(=O)N([C@@H](C)CO)C[C@@H](C)[C@H](CN(C)C(=O)Nc2ccc4c(c2)OCO4)OCCCC[C@@H](C)O3)cc1	none
COc1ccc(CN(C)C[C@H]2OCCCC[C@H](C)Oc3ccc(NC(=O)Nc4cccc5ccccc45)cc3C(=O)N([C@H](C)CO)C[C@H]2C)cc1	Pf Dd2 inh -90, T cruzi growth-1 inconclusive | T cruzi growth-2 98 | T cruzi growth-3 106 | NIH3T3 tox inactive | NIH3T3 tox 2 55
COc1ccc2c3c([nH]c2c1)[C@@H](CO)N(Cc1ccccc1OC)CC31CCN(C(C)=O)CC1	none (no result: C diff growth, T cruzi growth-1)
COc1ccccc1-c1ccc2c(c1)O[C@@H](CN(C)Cc1ccc3c(c1)OCO3)[C@@H](C)CN([C@@H](C)CO)S2(=O)=O	none (no result: T cruzi growth-1)
CC=Cc1ccc2n(c1=O)C[C@@H]1[C@@H](CO)[C@H](C(=O)N(C)C)[C@H]2N1C(=O)c1ccccc1 (mixture of isomers)	none
Cc1noc(C)c1S(=O)(=O)N(C)C[C@@H]1OCCCC[C@@H](C)Oc2ccc(NC(=O)Nc3ccc(F)cc3)cc2C(=O)N([C@@H](C)CO)C[C@H]1C	none
C[C@@H]1CN([C@H](C)CO)C(=O)c2cc(NC(=O)CCC(F)(F)F)ccc2O[C@@H]1CN(C)Cc1ccc(C(=O)Nc2ccccc2N)cc1	none (no result: C diff growth)
C/C=C/c1ccc([C@H]2[C@@H](CO)N(C(C)=O)[C@@H]2CNC(=O)c2ccccc2)cc1	T cruzi growth-1 104 | T cruzi growth-2 97 | T cruzi growth-3 inactive | NIH3T3 tox inactive | NIH3T3 tox 2 inactive
C[C@@H]1CN([C@@H](C)CO)C(=O)c2cc(C#CCN(C)C)cnc2O[C@H]1CN(C)C	none (no result: T cruzi growth-1)
CCS(=O)(=O)N1[C@H](C#N)[C@@H](c2ccc(-c3cccc(F)c3)cc2)[C@@H]1CO	none
O=C(CN1CCOCC1)N1CCCCN2[C@@H](CO)[C@@H](c3ccc(-c4ccccc4F)cc3)[C@@H]2C1	none
COc1ccc(S(=O)(=O)N(C)C[C@H]2Oc3cc(C#CC4CC4)ccc3S(=O)(=O)N([C@@H](C)CO)C[C@@H]2C)cc1	T cruzi growth-1 102 | T cruzi growth-2 97 | T cruzi growth-3 inactive | NIH3T3 tox 53 | NIH3T3 tox 2 67
O=C(CN1CCOCC1)N1CCCCN2[C@@H](CO)[C@@H](c3ccc(C#Cc4ccccc4F)cc3)[C@@H]2C1	T cruzi growth-1 107 | T cruzi growth-2 98 | T cruzi growth-3 inactive | NIH3T3 tox inconclusive | NIH3T3 tox 2 100
COc1ccccc1-c1ccc([C@H]2[C@@H](CO)N(C(=O)C3CCC3)[C@H]2C#N)cc1	T cruzi growth-1 99 | T cruzi growth-2 inactive | T cruzi growth-3 inactive | NIH3T3 tox inactive | NIH3T3 tox 2 inactive
COc1ccc(NC(=O)Nc2ccc3c(c2)C(=O)N([C@@H](C)CO)C[C@@H](C)[C@@H](CN(C)C(=O)Nc2ccc(C(F)(F)F)cc2)OCCCC[C@@H](C)O3)cc1	T cruzi growth-1 inconclusive | T cruzi growth-2 101 | T cruzi growth-3 107 | NIH3T3 tox inactive | NIH3T3 tox 2 inactive
COc1ccc2c3c([nH]c2c1)[C@@H](CO)N(S(C)(=O)=O)CC31CN(C(=O)c2ccncc2)C1	none (no result: T cruzi growth-1)
CO[C@@H]1CN(C)C(=O)c2cc(NC(=O)Nc3cccc(F)c3)ccc2OC[C@H](C)N(C)C[C@H]1C	none
O=C(NCC1CC1)[C@H]1[C@H](CO)[C@H]2Cn3c(ccc(-c4cccc(F)c4)c3=O)[C@H]2N1CC1CC1	none
C[C@@H]1CN([C@H](C)CO)C(=O)c2cccc(NS(=O)(=O)c3ccccc3)c2O[C@H]1CN(C)Cc1ccc(C(F)(F)F)cc1	none
CC(C)NC(=O)N[C@@H]1C=C[C@H](CC(=O)N2CCCCC2)O[C@H]1CO	none (no result: C diff growth)
OC[C@H]1[C@H](c2ccc(/C=C/c3ccccc3)cc2)[C@@H]2CN(Cc3ccncc3)CCCCN12	T cruzi growth-1 inconclusive | T cruzi growth-2 110 | T cruzi growth-3 inactive | NIH3T3 tox inconclusive | NIH3T3 tox 2 104
C[C@H]1CN([C@@H](C)CO)C(=O)c2cc(NC(=O)Nc3ccc(C(F)(F)F)cc3)ccc2O[C@H]1CN(C)Cc1ccc(C(F)(F)F)cc1	none
CCS(=O)(=O)N1[C@H](C#N)[C@@H](c2ccc(C#CC(C)C)cc2)[C@@H]1CO	none
CO[C@H]1CN(C)C(=O)c2ccc(NC(C)=O)cc2OC[C@H](C)N(C(=O)C2CCC2)C[C@H]1C	none
CC(C)c1cn(CC[C@@H]2CC[C@H](NS(=O)(=O)c3ccccc3)[C@@H](CO)O2)nn1	none
CN(C)C(=O)c1cccc(-c2ccc([C@@H]3[C@H](C#N)N(C(=O)C4CCC4)[C@H]3CO)cc2)c1	T cruzi growth-1 100 | T cruzi growth-2 inactive | T cruzi growth-3 inactive | NIH3T3 tox inactive | NIH3T3 tox 2 inactive
Cc1ccc(S(=O)(=O)N(C)C[C@@H]2OCCCC[C@@H](C)Oc3ccc(NC(=O)Nc4c(C)noc4C)cc3C(=O)N([C@@H](C)CO)C[C@@H]2C)cc1	none
COc1ccccc1C#Cc1ccc([C@@H]2[C@@H](CO)N3CCCCN(C(=O)C4CC4)C[C@H]23)cc1	none
CC(C)C#Cc1ccc2c(c1)O[C@H](CN(C)C(=O)Nc1ccccc1)[C@@H](C)CN([C@@H](C)CO)S2(=O)=O	none (no result: T cruzi growth-1)
Cc1ccc(S(=O)(=O)N(C)C[C@H]2Oc3ccc(NC(=O)c4ccncc4)cc3C(=O)N([C@H](C)CO)C[C@H]2C)cc1	none
O=C(C[C@H]1CC[C@@H]2[C@H](COC[C@H](O)CN2Cc2ccc3c(c2)OCO3)O1)Nc1ccc(-c2ccccc2)cc1	T cruzi growth-1 112 | T cruzi growth-2 106 | T cruzi growth-3 inactive | NIH3T3 tox inactive | NIH3T3 tox 2 50
CCCN(C)C[C@H]1Oc2cc(C#Cc3cccc(F)c3)ccc2S(=O)(=O)N([C@@H](C)CO)C[C@H]1C	T cruzi growth-1 108 (no result: Pf Dd2 inh) | T cruzi growth-2 102 | T cruzi growth-3 inactive | NIH3T3 tox inactive | NIH3T3 tox 2 103
C[C@@H]1CN([C@H](C)CO)C(=O)c2cccc(NC(=O)Nc3ccc(F)cc3)c2O[C@H]1CN(C)Cc1ccc(-c2ccccc2)cc1	none
Cc1ccc(-c2ccc3c(c2)O[C@@H](CN(C)Cc2cccnc2)[C@@H](C)CN([C@H](C)CO)S3(=O)=O)cc1	T cruzi growth-1 104 | T cruzi growth-2 107 | T cruzi growth-3 102 | NIH3T3 tox 62 | NIH3T3 tox 2 31
C[C@H](CO)N1C[C@H](C)[C@@H](CN(C)Cc2cccnc2)Oc2cc(-c3ccccc3F)ccc2S1(=O)=O	none
C[C@@H]1CN([C@H](C)CO)C(=O)Cc2cc(NC(=O)CCC(F)(F)F)ccc2O[C@H]1CN(C)C(=O)Nc1ccc(C(F)(F)F)cc1	none
O=S(=O)(N[C@H]1CC[C@H](CCNS(=O)(=O)c2ccccc2Cl)O[C@H]1CO)c1ccccc1	none
